Results taken from PubChem BioAssay (Tox21).
Where “and” joins values, the source holds several entries; their conditions need not be identical. Equal values may be shown once. Records with an inconclusive call do not appear. Entries that show only a call come without a potency. A structure can be active in one record and inactive in another. Calls of active or inactive are those of the source. Calls come from the whole dose curve; as a rule, active = well fitted curve in the direction sought with a large enough effect in the repeat runs; inconclusive = weak or mixed curves; inactive = no such curve, though single readings can be large; an effect the other way counts as inactive or inconclusive.

How the values were obtained:
[1] = qHTS assay for identifying genotoxic compounds that show differential cytotoxicity against isogenic chicken DT40 cell lines with known DNA damage response pathways - wild type cell line (AID 743012); note: nearly all actives have a fitted effect of over 60% in size; note: potency is the fitted concentration of half-maximal effect
Procedure, shortened: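 Using parental DT40 (300 cells/well), compounds delivered in DMSO incubate 40 h at 37 C/5% CO2. CellTiter-Glo reagent then stands 30 min at room temperature, and luminescence gives cell viability.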

[2] = qHTS assay for identifying genotoxic compounds that show differential cytotoxicity against isogenic chicken DT40 cell lines with known DNA damage response pathways - Rev3 mutant cell line (AID 743014); note: nearly all actives have a fitted effect of over 55% in size; note: potency is the fitted concentration of half-maximal effect
[3] = qHTS assay for identifying genotoxic compounds that show differential cytotoxicity against isogenic chicken DT40 cell lines with known DNA damage response pathways - Rad54/Ku70 mutant cell line (AID 743015); note: nearly all actives have a fitted effect of over 60% in size; note: potency is the fitted concentration of half-maximal effect
[4] = qHTS assay to identify small molecule antagonists of the androgen receptor (AR) signaling pathway - cell viability counter screen (AID 743033; note: nearly all actives have a fitted effect of over 45% in size)
[5] = qHTS assay to identify small molecule antagonists of the androgen receptor (AR) signaling pathway using the MDA cell line - cell viability counter screen (AID 743041; note: nearly all actives have a fitted effect of over 45% in size; note: potency is the fitted concentration of half-maximal effect)
Procedure, shortened: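 MDA-kb2 AR-luc cells (MMTV-luciferase, AR/GR responsive) treated with compounds plus R1881 agonist for 16 h at 37C. CellTiter-Fluor added at 15.5 h; fluorescence read after 30 min in the same wells.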

Row | SMILES | Potency [1] | Potency [2] | Potency [3] | Potency [4] | Potency [5]
1 | O=S(=O)(O)O | inactive and 27.3 µM (active) | inactive and 61.1 µM (active) | inactive and 48.6 µM (active) | inactive | inactive
2 | CCCC[N+]1(C)CCCCC1 | inactive | inactive | inactive | inactive | inactive
3 | CCCC[n+]1ccccc1 | inactive | inactive | inactive | inactive | inactive
4 | CCCCCCn1cc[n+](C)c1 |  |  |  |  | 31.9 µM (active) [middle of 5 runs]
5 | Cc1cc(-c2ccc(N)c(C)c2)ccc1N | inactive | inactive and 34.3 µM (active) | inactive and 60.9 µM (active) | inactive | inactive
6 | COc1ccccc1N | inactive | inactive | inactive | inactive | inactive
7 | N#CS | inactive | inactive | inactive | inactive | inactive
8 | C[C@]12CCC(=O)C=C1CC[C@@H]1[C@@H]2CC[C@]2(C)C(=O)CC[C@@H]12 | 23.7 µM (active) and 27.3 µM (active) | 29.8 µM (active) and 47.7 µM (active) and 54.5 µM (active) | 26.6 µM (active) and 42.5 µM (active) and 27.3 µM (active) | inactive | inactive
9 | Nc1ccc(-c2ccc(N)c(Cl)c2)cc1Cl | 54.5 µM (active) | 48.8 µM (active) and 28.6 µM (active) and 54.5 µM (active) | 61.4 µM (active) and 50.8 µM (active) and 54.5 µM (active) | inactive | inactive
10 | CCCC[N+]1(C)CCCC1 | inactive | inactive | inactive | inactive | inactive
